Assay outcomes deposited in PubChem BioAssay by National Center for Advancing Translational Sciences (NCATS).
Tau fibril ThT: inhibitors of human tau fibril formation, thioflavin T binding; Potency, µM (top dose mostly 57.4 µM), without a hit: at the top dose activity, negative = inhibition, hits mostly inhibitors; actives 2.1% (n = 270,000); AID 1460; P10636; recombinant tau K18 P301L, heparin-induced fibrillization, ThT fluorescence; note: potency is the fitted concentration of half-maximal effect; nearly all actives have a fitted effect of over 55% in size
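K18 P301L tau (15 uM + 0.24 uM Alexa 594-tagged), heparin 20 uM, NaOAc pH 7, 6 h 37 C; ThT 30 uM, 1 h RT, ex 450/em 510 nm.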
Tau fluor counter: counter-screen for tau fibril formation inhibitors | tau K18 P301L Alexa594 fluorescence, heparin fibrillization | Potency, µM (titrated, usually from 57.7 µM), inactives show top-dose activity change, negative = decrease | AID 1463 | actives 0.93% (n = 280,000); note: potency is the fitted concentration of half-maximal effect; nearly all actives have a fitted effect of over 55% in size
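Human tau K18 P301L (15 uM unlabeled, 0.24 uM Alexa 594-labeled) in 100 mM sodium acetate pH 7 with 20 uM heparin, 6 hr at 37 C. ThT 30 uM added, 1 hr ambient; Alexa 594 FP and total fluorescence read at 555/632 nm.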
Tau fibril FP: blocks human tau fibril formation measured by polarization | P10636 | K18 P301L tau heparin fibrillization, Alexa594 FP, 6 h | Potency, µM (titrated, usually from 57.7 µM), inactives show at the top dose activity, negative = inhibition, hits mostly inhibitors | actives 0.39% (n = 280,000); note: potency is the fitted concentration of half-maximal effect; nearly all actives have a fitted effect of over 55% in size
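Human K18 P301L fragment (15 uM unlabeled plus 0.24 uM Alexa 594-labeled) in 100 mM sodium acetate pH 7 with compound, aggregation induced by 20 uM heparin for 6 hr at 37 C. ThT (30 uM) added for 1 hr, then Alexa 594 FP read.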
USP1-UAF1 inh: blocks the human USP1/UAF1 deubiquitinase complex. O94782. recombinant USP1/UAF1, Ub-Rhodamine cleavage fluorescence. Potency, µM (titrated, usually from 57.1 µM), without a hit: at the top dose activity change, negative = inhibition, most hits filed as inhibitors. actives 0.23% (n = 390,000). AID 743255; note: potency is the fitted concentration of half-maximal effect; nearly all actives have a fitted effect of over 60% in size
Target sequence (O94782 whole entry, looked up): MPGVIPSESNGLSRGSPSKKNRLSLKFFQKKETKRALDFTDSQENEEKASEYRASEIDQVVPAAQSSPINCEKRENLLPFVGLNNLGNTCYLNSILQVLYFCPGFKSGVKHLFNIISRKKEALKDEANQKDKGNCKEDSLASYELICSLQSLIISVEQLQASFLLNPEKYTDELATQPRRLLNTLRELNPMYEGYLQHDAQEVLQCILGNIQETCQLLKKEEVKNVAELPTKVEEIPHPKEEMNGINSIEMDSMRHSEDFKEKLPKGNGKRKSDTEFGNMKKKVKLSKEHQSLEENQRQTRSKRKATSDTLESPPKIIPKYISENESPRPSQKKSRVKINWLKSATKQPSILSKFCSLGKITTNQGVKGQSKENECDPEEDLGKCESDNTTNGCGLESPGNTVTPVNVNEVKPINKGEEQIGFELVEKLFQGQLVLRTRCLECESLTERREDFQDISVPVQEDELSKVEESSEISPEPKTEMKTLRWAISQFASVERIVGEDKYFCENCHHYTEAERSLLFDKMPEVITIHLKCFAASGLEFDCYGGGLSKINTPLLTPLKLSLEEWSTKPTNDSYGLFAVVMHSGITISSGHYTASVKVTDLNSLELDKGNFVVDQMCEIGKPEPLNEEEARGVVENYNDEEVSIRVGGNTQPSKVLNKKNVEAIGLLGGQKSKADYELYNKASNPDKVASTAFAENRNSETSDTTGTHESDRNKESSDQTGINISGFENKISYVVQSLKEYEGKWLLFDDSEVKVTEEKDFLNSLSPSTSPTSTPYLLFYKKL
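1 nM enzyme complex + cpd, 15 min RT; start with Ub-Rho 150nM final; kinetic fluorescence ex 480/em 540, 6 reads q60 s. Buffer 50mM HEPES pH 7.8, 0.5mM EDTA, 0.1 mg/ml BSA, 1mM TCEP, 0.01% Tween-20.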
FBPA coupling cs: inhibits coupling enzyme system, counter-screen for aldolase hits; actives 0.67% (n = 290,000); activity change, negative = inhibition, % at 58.2 µM, hits read low; coupling enzyme system counterscreen, AmpLite Red fluorescence; in the data active = activity change below about -30%
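Counterscreen lacking aldolase: glyceraldehyde-3-phosphate coupling-enzyme reagent preincubated 10 min at RT with compound (at 57.5 uM final), then substrate/coupling system with AmpLite Red added; fluorescence read at 525/598 nm after 20 min RT.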
Starred values were filed as active, the others as inactive; ? = inconclusive; nt = not tested or not shown; ! = a repeat was not active; [ ] = dose if it differs, or a comment. A selection: hits, their analogues and other compounds. The true share with any hit is near 2.3%. Unless noted, calls come from the whole dose curve; as a rule, active = well fitted curve in the direction sought with a large enough effect; inconclusive = small, poorly fitted or top-dose-only effect, or another doubt; inactive = no such curve, though single readings can be large; an effect the other way counts as inactive or inconclusive. % is set by controls: 0 for no effect and ±100 for the full control effect.

SMILES	Tau fibril ThT	Tau fluor counter	Tau fibril FP	USP1-UAF1 inh	FBPA coupling cs
CCOc1ccc(OCC)c(NS(=O)(=O)c2cc(-c3cc(C)no3)ccc2C)c1	13.1%	-18.4%	-4.3%	-9.7%	nt
CCOC(=O)c1[nH]c2ccccc2c1NC(=O)c1ccccc1OC	?	?	9.2%	-10.9%	nt
CCc1ccccc1-n1c(N)c(C(=O)OC)c2nc3ccccc3nc21	-4.3%	-12.1%	4.2%	-19.0%	nt
COc1ccc(N2CCN(C(CNC(=O)C(=O)NCCCN(C)C)c3cccnc3)CC2)cc1 (configuration not stated)	3.8%	-2.4%	0.7%	-2.3%	nt
COc1ccc(NS(=O)(=O)c2ccc(N3CCCCS3(=O)=O)cc2)cc1Cl	7.4%	-16.5%	-8.2%	-12.5%	nt
Cc1[nH]n(-c2ncc(-c3ccccc3)s2)c(=O)c1C(c1ccc(Cl)cc1)C(C#N)C#N (configuration not stated)	14.1µM*	?	?	?	5.3
CC(C)(C)c1ccc(C2Sc3ccccc3NC3=C2C(=O)c2ccccc23)cc1 (configuration not stated)	-11.3%	5.62µM*[quencher]	?	-16.9%	nt
COc1ccccc1-c1ccc2ncnc(NCCN3CCOCC3)c2c1	nt	nt	nt	nt	-2.6
COc1ccccc1-c1cn[nH]c1-c1ccc(OCc2ccccc2F)cc1O	-17.6%	10µM*[quencher]	?	-18.2%	-7.3
Cc1ccccc1Cn1cc(CCC(=O)NC(C)c2ccccc2)c2ccccc21 (configuration not stated)	-11.4%	-14.9%	-0.2%	-12.7%	nt
COC(=O)C1=C(C)NC(=O)/C1=C\c1cc(C)n(-c2ccc(F)cc2)c1C	15.8µM*	?	1.4%	-15.3%	-14.7
CCc1ccc(NC(=O)N2CC(C)Oc3ccc(C)cc32)cc1 (configuration not stated)	3.1%	2.51µM*[quencher]	-3.9%	-11.7%	nt
CCc1[nH]nc2c1C(c1ccc(C)o1)C(C#N)=C(N)O2 (configuration not stated)	4.8%	5.6%[2.34 µM]	-1.5%[2.34 µM]	-13.0%	1.7
COc1ccc(Cn2c(O)c(C=Nc3ccc(OC)cc3)c3ccccc3c2=O)cc1	0.8%	?	11.8%	-26.7%	-6.3
CN1CCc2c(sc3nc(NN)n(Cc4ccccc4)c(=O)c23)C1	15.8µM*	?	-13.2%	-22.9%	-3.6
S=c1[nH]nc(-c2cc3c(s2)-c2ccccc2CC3)o1	12.6µM*	?	13.0%	-9.2%	8.6
CC(=O)c1ccc(N=Nc2ccc(N)cc2)cc1	0.562µM*	?	-5.2%	0.2%	0.8
O=C1N[C@H](Cc2ccccc2)C(=O)N1Cc1cccc2ccccc12	-1.8%	-7.4%	-13.1%	nt	1.0
Cc1ccc(NC(=O)CCS(=O)(=O)c2cc(Br)cc3c2N(C(=O)C2CC2)CC3)cc1	-3.5%	-11.2%	-7.4%	-5.0%	nt
CCC(C)NC(=O)c1sc2nc3n(c(=O)c2c1C)CCC3 (configuration not stated)	0.0%	-13.6%	-2.3%	-17.3%	nt
COc1ccc(C(=O)/C=C/c2ccc(N(C)C)cc2)c(OC)c1	?	14.1µM*[quencher]	-2.9%	22.4µM*	0.3
CCOC(=O)c1ccc(NC(=O)N2CCOc3ccccc32)cc1	18.1%	-15.5%	?	5.7%	nt
CCOc1cccc(C(=O)c2ccc(O)c(O)c2O)c1	22.4µM*	?	?	nt	-21.7
O=C(c1ccc(Br)s1)N(Cc1cccnc1)c1nc2ccc(F)cc2s1	3.4%	-5.0%	-6.9%	-22.2%	nt
CC[C@@H](C)C(N)C(=O)O (some centres not stated)	nt	nt	nt	nt	2.4
SMILES	Tau fibril ThT	Tau fluor counter	Tau fibril FP	USP1-UAF1 inh	FBPA coupling cs
CC1/C=C/C=C/C=C/C=C/C=C/C=C/C=C/C(OC2OC(C)C(O)C(N)C2O)CC2O[C@@](O)(CC(O)CC(O)C(O)CCC(O)CC(O)CC(=O)OC(C)[C@H](C)C1O)CC(O)C2C(=O)O (some centres not stated)	3.98µM*	?	3.98µM*	nt	-5.5
O=C(COc1ccccc1)Nc1cccc(-c2nc3cc4ccccc4cc3[nH]2)c1	?	15.8µM*[quencher]	?	-17.5%	-4.8
COC(=O)NCc1c(C)nn(-c2ccccc2)c1-n1cccc1	5.9%	-3.0%	-1.6%	-21.9%	nt
COc1ccc2c(c1)CC/C(=C\Nc1ccc3c(c1)OCO3)C2=O	1.26µM*	14.1µM*[quencher]	?	?	-49.0*
COc1cc(OC)c(-c2c3cc(O)c(=O)cc-3oc3cc(O)c(O)cc23)cc1OC	12.6µM*	-24.3%	?	25.1µM*	-16.8
CC1=C(C(=O)O)N2C(=O)[C@@H](NC(=O)[C@@H](N)c3ccccc3)[C@@H]2SC1	nt	nt	nt	nt	4.6
CC[C@@]1(c2ccccc2)NC(=O)NC1=O	nt	nt	nt	nt	-0.4
Cc1ccc(C(=O)/C=C/c2cn(CC(O)CN3CCCCCC3)c3ccccc23)cc1 (configuration not stated)	12.6µM*	?	-20.5%	?	nt
CC(=O)Nc1cccc(C(=O)OC(C(=O)c2ccc(C)c(C)c2)c2ccccc2)c1 (configuration not stated)	5.0%	?	15.8µM*	-20.9%	3.8
CSc1ccc(C(=O)/C=C/c2ccc(N)cc2)cc1	15.8µM*	?	2.3%	-24.2%	2.5
O=C1C(=O)c2ccccc2C(O)=C1CC=C(Cl)Cl	nt	nt	nt	-25.6%	nt
C[C@@H]1C(c2cccc(Cl)c2)=NN(c2ccc(Br)cc2)[C@H]1C(=O)N1CCOC1=O	?	14.1µM*[quencher]	-6.7%	-40.5%	-2.0
Cc1nn(-c2ccccc2)c2[nH]c(=O)c(CNc3ccc(N4CCOCC4)cc3)cc12	17.8µM*	?	?	-14.8%	-17.6
CCC(C)NC(=O)CSc1nc2ccc(N3CCOCC3)cc2c(=O)n1CCc1ccccc1 (configuration not stated)	-11.6%	-22.9%	6.7%	nt	-22.1
COc1cc2oc(-c3ccccc3)cc(=O)c2cc1OC	-14.9%	-17.9%	-9.1%	nt	-0.3
COc1ccc(NN=Nc2nc3c([nH]2)c(=O)n(C)c(=O)n3C)cc1	25.1µM*	?	?	-14.0%	6.6
Nc1[nH]n2c(=O)cc(-c3ccccc3)nc2c1N=Nc1ccc(S(N)(=O)=O)cc1	2.24µM*	?	2.9%	-1.8%	6.4
CC[C@@H]1C(c2cccc(C)c2)=NN(c2ccc(Br)cc2)[C@H]1C(=O)N1CCOC1=O	?	8.91µM*[quencher]	-13.6%	nt	-1.6
Cc1cc2nc3c(=O)[nH]c(=O)nc-3n(C)c2cc1C=O	?	-23.5%	?	nt	-38.1*
COc1ccc(-c2ccc(/C=C3/C(=N)N4C(C)=CSC4=NC3=O)o2)c([N+](=O)[O-])c1	2.24µM*	?	-9.9%	-15.8%	0.4
CN(C)c1ccc(CNc2nc(-c3ccco3)nn2C(=O)c2cccc([N+](=O)[O-])c2)cc1	?	12.6µM*[quencher]	9.5%	-18.1%	nt
COc1ccc(N=c2ssnc2Cl)cc1	12.6µM*	-24.3%	?	-23.2%	-0.6
Cc1ccc(C(C[N+](=O)[O-])c2c(C)[nH]n(-c3ccccc3)c2=O)cc1 (configuration not stated)	?	-3.4%	1.4%	?	-32.3*
